The whole screen tested about 290,000 compounds, of which about 27,000 (9.3%) were called active. The entries come from a sample that favours actives as a whole. A number with no mark means an inactive call. Rule as the data show it: active = inhibition mostly above about 28% (no sharp cut-off); inactive = mostly below about 43%.
Assay: A qHTS for Small Molecule Inhibitors of Shiga Toxin; also: 0% is about no effect
Conditions: Vero cells, Shiga toxin protein synthesis inhibition reporter; at 38.7 µM, hits give high values

Row | Structure (SMILES) | inhibition
1 | O=C(CNC(=O)c1ccccc1)Oc1ccc([N+](=O)[O-])cc1 | -10.1%
2 | COC(=O)CC1=NN(c2ccccc2)C(=O)C1 | 17.6%
3 | Cc1ccc(O)c(CNc2nc3ccccc3n2C)c1 | 75.2% (active)
4 | Oc1ccc(N2CCN(C(=S)NCc3ccccc3)CC2)cc1 | 17.4%
5 | N=c1c2c(-c3ccccc3)c(-c3ccccc3)n(Cc3ccccc3)c2ncn1CCCO | -13.5%
6 | CC1CCCC(NC(=O)CN2CCN(Cc3ccc(Cl)cc3)C2=O)C1C (configuration not stated) | -12.5%
7 | O=C(Nc1ccc(F)cc1)c1cccnc1N1CCOCC1 | 28.6%
8 | CC(=O)CCC(=O)c1ccc2ccccc2c1 | 52.7% (active)
9 | CCOc1cc(C(=S)N2CCOCC2)ccc1OS(=O)(=O)c1ccc(Br)cc1 | 1.09%
10 | N/C(=N\OC(=O)CC1CCCCC1)c1ccccc1 | 107% (active)
11 | C=CCn1c(CNS(=O)(=O)c2ccc(Br)cc2)nnc1SC | -6.56%
12 | CC(C)CNC(=S)Nc1ccc(F)cc1 | 13.2%
13 | CC(=O)Nc1cccc(NC(=O)c2ccc3c(c2)CCN3S(C)(=O)=O)c1 | 6.84%
14 | O=C(CSc1nc2ccccc2[nH]1)c1cccs1 | 119% (active)
15 | Cc1cccn2cc(-c3cccc(S(=O)(=O)N4CCCCC4)c3)nc12 | 15.3%
16 | Cc1cc(OCc2cc(C(=O)NCc3cc(C(C)C)no3)no2)cc(C)c1Cl | 79.8% (active)
17 | O=[N+]([O-])c1cc([N+](=O)[O-])c(Oc2cc(F)cc(F)c2F)cc1NN1CCCCC1 | 1.85%
18 | CC(=O)Nc1ccc(S(=O)(=O)N2CCN(C3CCCCCCC3)CC2)cc1 | -14.3%
19 | COc1ccc(NC(=O)c2sc(N)nc2-c2ccccc2)cc1 | 9.77%
20 | O=C(NCCCc1ccccc1)C(=O)c1c[nH]c2ccccc12 | 34.9%
21 | Oc1[nH]c2ccc(Br)cc2c1N=Nc1nn[nH]n1 | 2.43%
22 | CCn1cc(CCC(=O)NCc2ccc(F)cc2)c2ccccc21 | -4.61%
23 | CC1CCCCN1C(=O)CCS(=O)(=O)Cc1ccccc1 (configuration not stated) | 24.6%
24 | O=C(Nc1ccc(Cl)cc1)Nc1ccc(C(=O)N2CCOCC2)cc1 | 32.1%
25 | Nc1nonc1C(=O)NCCc1ccccc1 | 66.7% (active)

Row | Structure (SMILES) | inhibition
26 | COc1ccc(N2C(=O)C(CC(=O)Nc3ccccc3)N(Cc3ccc(OC)c(OC)c3)C2=O)cc1 (configuration not stated) | 40.7%
27 | C[C@@H]1CC[C@@]2(OC1)O[C@H]1C[C@H]3[C@@H]4CC=C5C[C@@H](O)[C@H](O)C[C@]5(C)C4CC[C@]3(C)[C@H]1[C@@H]2C (some centres not stated) | -6.76%
28 | CCc1cc2c(NC(Cc3ccccc3)C(=O)O)ncnc2s1 (configuration not stated) | -7.1%
29 | Cc1cccc(N=C2NC(=O)/C(=C/c3cn(C)c4ccccc34)S2)c1 | -7.28%
30 | COCCNC(=S)N(CCc1c(C)[nH]c2ccc(C)cc12)Cc1cccnc1 | 3.9%
31 | COC(=O)C1=CN(c2ccc(F)c(F)c2)C=C(C(=O)OC)C1c1ccc([N+](=O)[O-])cc1 | 3.77%
32 | CC(=O)N1c2ccc(S(=O)(=O)N3CCCC(C(=O)Nc4cccc(F)c4)C3)cc2CC1C (configuration not stated) | -2.88%
33 | Cc1cc(OC(=O)c2ccccc2Cl)ccc1N1C(=O)CCC1=O | 60.4% (active)
34 | CN1CCN(S(=O)(=O)c2ccc(NC(=S)NC(=O)C3CC3)cc2)CC1 | 11.7%
35 | Cc1ccccc1NC(=O)CCOc1ccccc1 | 58% (active)
36 | O=c1[nH]c(-c2cccs2)nc2ccccc12 | 32.8%
37 | Cc1ccccc1-c1nc(CS(=O)(=O)CC(=O)NC(C)c2ccccc2)c(C)o1 (configuration not stated) | -2.18%
38 | O=C(Nc1ccc2c(c1)OCCO2)C1CCCN(c2ncccn2)C1 (configuration not stated) | 66.6% (active)
39 | C=CCn1c(SCc2ccccc2)nc2c1c(=O)[nH]c(=O)n2C | -10.2%
40 | CCOC(=O)C1CCN(C(=O)C2CCCN(S(=O)(=O)c3ccc(OC)c(Cl)c3)C2)CC1 (configuration not stated) | -2.72%
41 | COc1cc(/C=C2/C(=O)ON=C2C)ccc1OCc1ccccc1F | 145% (active)
42 | O=C(NCc1ccccc1Cl)c1csc2c1CCCCC2 | 11.2%
43 | COc1ccccc1OCC(=O)Nc1c2c(nn1-c1ccc(F)cc1)CS(=O)(=O)C2 | -5.46%
44 | COc1ccc(S(=O)(=O)N2CCSCC2)cc1 | -9.94%
45 | CCN(CC)C(=O)CSc1ncnc2c1cnn2-c1ccccc1 | 66.2% (active)
46 | COc1ccc(-c2noc(C(C)NS(=O)(=O)c3ccc(NC(C)=O)cc3)n2)cc1 (configuration not stated) | -7.2%
47 | Cc1ccccc1Nc1nc(-c2cccnc2)cs1 | 76.4% (active)
48 | COc1cccc(N2CCN(c3ccc4nnc(CCC(=O)N5CCN(C)CC5)n4n3)CC2)c1 | -1.7%
49 | CCn1c(SCC(=O)c2ccc(Cl)s2)nnc1-c1cccs1 | 73.6% (active)
50 | COc1cccc(N(CC(=O)N2CCc3ccccc3C2)S(C)(=O)=O)c1 | -19.6%

Row | Structure (SMILES) | inhibition
51 | COC(=O)c1cc(S(=O)(=O)Nc2ccc(C)c(F)c2)c[nH]1 | 9.13%
52 | COc1ccc(NC(=O)CN2C(=O)CSC2=O)cc1 | -1.96%
53 | CCCCN(CCCC)CCNC(=O)CN1C(=O)COc2ccc(S(=O)(=O)N3CCOCC3)cc21 | -2.7%
54 | N/C(=N\OC(=O)/C=C/c1ccccc1)c1ccc(Br)cc1 | 6.16%
55 | CCOc1cc(/C=C2\SC(N3CCCC(C)C3)=NC2=O)ccc1O (configuration not stated) | 60.1% (active)
56 | COc1ccc(CNC(=O)c2nnn(CC(=O)Nc3cc(C)cc(C)c3)c2N)cc1 | -9.11%
57 | COc1ccc(CN(C)C(=O)c2cc(-c3ccc(C)cc3C)nc3ccccc23)c(OC)c1OC | -8.91%
58 | COc1cc(C(=O)OCc2ccc([N+](=O)[O-])cc2)cc(OC)c1OC | -13.3%
59 | FC(F)(F)c1cnc(Oc2ccccc2-c2nnc(-c3ccc(Cl)cc3)o2)c(Cl)c1 | 5.98%
60 | CCN(CC)CCCNC(=O)c1cc2c(=O)[nH]c3ccc(C)cc3c2s1 | -4.39%
61 | Cn1c(=O)[nH]c(=O)c2c1nc(Br)n2CCCCSc1nc2ccccc2o1 | 39.4%
62 | O=C(Nc1cccc(NC(=O)c2ccccc2[N+](=O)[O-])c1)c1ccccc1Cl | 30.9%
63 | COc1cc(SC)ccc1C(=O)NCCOc1ccccc1Cl | 72.6% (active)
64 | COc1cc(/C=C2/C(=O)ON=C2C)ccc1OCc1cccc(F)c1 | 55.1% (active)
65 | Cc1cccc(-n2c(O)c(C=Nc3ccccc3N)c(=O)[nH]c2=O)c1 | 57% (active)
66 | CCC(NC(=O)C1CCCC1)c1ccc(C)cc1 (configuration not stated) | -3.88%
67 | COc1ccc(CNC(=O)COc2cccnc2[N+](=O)[O-])cc1 | -2.63%
68 | CCCCCC(=O)NC(=S)NNC(=O)c1ccc([N+](=O)[O-])cc1 | -13.4%
69 | Cc1ccc(NC(=O)C(=O)NCc2ccco2)c(C)c1 | 109% (active)
70 | CSc1ncccc1C(=O)Nc1ccc(C)cn1 | 34%
71 | O=S(=O)(c1cccc(-c2cn3ccccc3n2)c1)N1CCCC1 | 16.7%
72 | CCOc1ccc(N/C(N)=N/c2nc(C)c(C)c(=O)[nH]2)cc1 | 0.318%
73 | CSc1ncccc1C(=O)Nc1nc2ccc(F)cc2s1 | 138% (active)
74 | CCN(CC)/[N+]([O-])=N/Oc1cc(O/[N+]([O-])=N/N2CCCC2CO)c([N+](=O)[O-])cc1[N+](=O)[O-] (configuration not stated) | -5.78%
75 | O=C(Nc1ccc(Sc2ccc(Br)cc2)cc1)c1ccco1 | 60.3% (active)

Row | Structure (SMILES) | inhibition
76 | O=C(c1cccs1)N(C(=O)c1cccs1)c1ccccn1 | 39.7%
77 | COc1ccc(C(=O)COC(=O)CNC(=O)c2cccs2)cc1Br | -12%
78 | COc1ccc(NC(=O)C2CCC(CNC(=O)[C@@H]3Cc4ccccc4CN3)CC2)cc1 (some centres not stated) | 8.69%
79 | CCc1cc(-c2nnc(SCC(=O)NC3CC3)n2C)cs1 | 14.1%
80 | Cc1cc(C)nc(Nc2ncn[nH]2)n1 | -5.43%
81 | Cc1cccc(C(=O)N2CCN(S(=O)(=O)N3CCCCC3)CC2)c1 | 12.6%
82 | COc1ccc(CCNc2nc(C)cc(C)n2)cc1OC | 23.6%
83 | O=C(NCCC1=CCCCC1)c1ccc(Cl)c([N+](=O)[O-])c1 | 78.7% (active)
84 | NC(=O)C1CCN(C(=O)/C(=C/c2ccco2)NC(=O)c2ccccc2)CC1 | -19%
85 | CN(Cc1ccccc1)CC(O)COc1ccc(CNCc2cc3ccccc3s2)cc1 (configuration not stated) | -3.31%
86 | O=C1CN(C(=O)c2ccccc2F)C(c2ccc(F)cc2)c2cc(F)ccc2N1 (configuration not stated) | 18%
87 | COc1ccc(-n2cc(-c3ccccc3)c3c(=S)nc[nH]c32)cc1 | -14.3%
88 | COc1ccc(CNC(=O)C2CCN(C(=O)c3ccco3)CC2)cc1 | -12.4%
89 | O=[N+]([O-])C(=c1ccc2c(c1)N1C3=C(CCCC3)CC3CCCCC31N=2)[N+](=O)[O-] (configuration not stated) | 27.4%
90 | C/C(CC(=O)Nc1cccc(F)c1)=N\NC(=O)C(=O)NC1CCCCC1 | -4.86%
91 | CCOC(=O)CSc1nnc(-c2ccco2)n1C | -1.54%
92 | Cc1ccc(S(=O)(=O)NCc2ccc(C(=O)NC3CCC(C)CC3)cc2)cc1 (configuration not stated) | -2.09%
93 | CN1CCN(Cc2nc3cc(NC(=O)COc4ccc([N+](=O)[O-])cc4)ccc3n2C)CC1 | -2.13%
94 | COc1ccc2c(c1)C(NS(=O)(=O)OCC(Cl)(Cl)Cl)CCC2 (configuration not stated) | -7.98%
95 | Cc1ccc(NS(=O)(=O)c2ccc(F)cc2)nc1 | -8.43%
96 | CC(=O)NC(CC(=O)O)c1ccc(F)cc1 (configuration not stated) | -5.08%
97 | CCS(=O)(=O)C1=NSC2=NC(=O)/C(=C\c3ccc(OS(=O)(=O)c4ccccc4)cc3)C(=N)N21 | 14.7%

From PubChem BioAssay AID2315 (National Center for Advancing Translational Sciences (NCATS), 2010)
